HP1b chromo inh: HP1-beta chromodomain-methylated histone interaction inhibition; Potency, µM (series often up to 114 µM), without a hit: top-dose activity change, negative = inhibition, actives largely listed as inhibitors; hit rate 0.56% among 390,000; P83916; AlphaScreen HP1-beta / biotin-H3K9me3 peptide binding; AID 540317; further: nearly all actives have a fitted effect of over 70% in size
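Compound inhibition of the preformed complex between 50 nM HP1-beta and 50 nM biotinylated H3K9me3 peptide was read by AlphaScreen. Buffer was PBS pH 7.4 with 0.01% Tween-20. Incubations ran 30 min at room temperature, with 10 ug/mL donor/acceptor beads.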
ALOX12 inh: inhibitors of human 12S-lipoxygenase ALOX12 | P18054 | purified 12hLO, xylenol orange hydroperoxide absorbance | Potency, µM (series often up to 108 µM), without a hit: at the highest dose activity change, negative = inhibition, most hits filed as inhibitors | hit rate 1.1% among 580,000 | AID 1671190; further: on the % scale 0 is the no-effect control and ±100 the full control effect
Target sequence (P18054 whole entry, looked up): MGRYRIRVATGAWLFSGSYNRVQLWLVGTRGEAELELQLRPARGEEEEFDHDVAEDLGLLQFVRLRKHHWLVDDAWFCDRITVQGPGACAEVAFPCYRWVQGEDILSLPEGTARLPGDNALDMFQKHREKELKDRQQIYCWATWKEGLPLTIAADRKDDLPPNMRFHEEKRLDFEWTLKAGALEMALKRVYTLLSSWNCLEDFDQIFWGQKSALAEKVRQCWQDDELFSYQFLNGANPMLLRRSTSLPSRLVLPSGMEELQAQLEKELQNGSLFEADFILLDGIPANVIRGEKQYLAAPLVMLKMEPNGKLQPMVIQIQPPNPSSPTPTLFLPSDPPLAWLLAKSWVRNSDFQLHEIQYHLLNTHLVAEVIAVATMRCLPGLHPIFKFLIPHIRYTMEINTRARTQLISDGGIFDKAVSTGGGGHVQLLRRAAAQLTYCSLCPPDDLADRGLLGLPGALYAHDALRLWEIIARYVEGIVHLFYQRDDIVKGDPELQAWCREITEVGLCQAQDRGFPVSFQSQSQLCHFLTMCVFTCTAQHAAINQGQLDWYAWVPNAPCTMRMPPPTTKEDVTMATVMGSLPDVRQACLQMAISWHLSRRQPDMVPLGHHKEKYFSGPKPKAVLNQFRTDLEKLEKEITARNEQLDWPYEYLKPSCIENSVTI
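Hydroperoxide product was detected by ferrous iron/xylenol orange as the 573 to 405 nm absorbance ratio. Arachidonic acid at 40 uM (final) was turned over for 30 min at room temperature by 150 nM human 12hLO, pH 7.0 Hepes buffer, after 15 min compound preincubation.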
JMJD2A Tudor: inhibitors of human JMJD2A Tudor domain. O75164. AlphaScreen JMJD2A-Tudor / H3K4me3 peptide binding. Potency, µM (highest dose often 114 µM), inactives show at the top dose activity change, negative = inhibition, actives largely listed as inhibitors. hit rate 4.4% among 390,000. AID 504339; further: on the % scale 0 is the no-effect control and ±100 the full control effect; nearly all actives have a fitted effect of over 50% in size
BAZ2B block: inhibitors of human BAZ2B bromodomain; Q9UIF8; AlphaScreen BAZ2B-H3K14Ac peptide displacement; Potency, µM (doses to about 114 µM), for the others: at the highest dose activity change, negative = inhibition, usual class: inhibitors; hit rate 4.4% among 360,000; further: on the % scale 0 is the no-effect control and ±100 the full control effect; nearly all actives have a fitted effect of over 60% in size
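AlphaScreen displacement: compounds (up to 110uM) incubated 30 min at room temperature with a preformed 50 nM BAZ2B/50 nM biotinylated H3K14Ac peptide complex in PBS pH 7.4 with Tween-20. Donor and acceptor beads at 10 ug/mL final added, 20 min light-protected before reading.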
Sfp PPTase inh: blocks B. subtilis Sfp PPTase activity. AID 1490. Biochemical Sfp PPTase activity, qHTS. hit rate 3.5% among 310,000. Potency, µM, for the others: largest response in the series, negative = inhibition, usual class: inhibitors;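 further: the enzyme is Sfp with the accession as filed and its product quenches rhodamine fluorescence; 0% = enzyme reaction without inhibitor and -100% = no enzyme wells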
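Reaction rates are the 30-min fluorescence difference (ex 525, em 598 nm) in wells containing 15 nM Sfp, 5 uM rhodamine-CoA and 12.5 uM BHQ-2-YbbR at pH 7.6 with 10 mM MgCl2.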
G9a block: blocks human histone lysine methyltransferase G9a | G9a H3K9 monomethylation, AlphaScreen, 2 h | Potency, µM (series often up to 102 µM), for inactives: at the top dose activity, negative = inhibition, hits mostly inhibitors | hit rate 8.8% among 350,000 | AID 504332; further: on the % scale 0 is the no-effect control and ±100 the full control effect; nearly all actives have a fitted effect of over 75% in size
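AlphaScreen read-out: biotin-H3K9 peptide (500 nM) methylation by 20 nM enzyme with 20 uM SAM, 2 h at room temperature after 15 min compound preincubation; anti-monomethyl H3K9 antibody plus donor/acceptor beads, 10 min dark.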
* marks the source's active call; other numbers are inactive results; ? = inconclusive; · = no result given; ! = repeats disagree; [ ] = another dose, or the depositor's remark. Sampled rows, rich in hits. Any-hit rate of the full collection: about 8.7%. The call rests on the fitted dose curve; in most records, active means well fitted curve in the direction sought with a large enough effect; inconclusive means small, poorly fitted or top-dose-only effect, or another doubt; inactive means no such curve, though single readings can be large; an effect the other way counts as inactive or inconclusive. Potency means the concentration at half of the fitted maximal effect.

SMILES	HP1b chromo inh	ALOX12 inh	JMJD2A Tudor	BAZ2B block	Sfp PPTase inh	G9a block
COc1ccc2c(C)c(CC(=O)NCCCOC(C)C)c(=O)oc2c1OC	·	-4%	·	·	·	·
COc1ccc(-c2nc3nc(C)cc(Nc4ccccc4C)n3n2)cc1	·	58%	·	·	·	·
O=c1[nH]c(C2CCCN(Cc3ccc(Cl)cc3)C2)nc2ccc(F)cc12 (stereo unspecified)	·	20%	·	·	·	·
Cc1ccccc1NC(=O)CSc1nnc(Cc2cccn2C)n1-c1ccc(F)cc1	9%	2%	-31%	?	-25%	?
CN(Cc1ccccc1)C(=O)Cn1c2c(c(=O)n1Cc1ccccc1)CCN(Cc1ccccc1)C2	·	6%	·	·	·	·
NS(=O)(=O)c1ccc(CCNC(=O)C2CCN(C(=O)Nc3ccccc3)CC2)cc1	52%	?	-8%	·	·	·
O=C(NCc1ccncc1)C1c2ccccc2C(=O)N(Cc2ccccc2)C12CCCCC2 (stereo unspecified)	·	66%	·	·	·	·
COc1ccc(/C(O)=C2/C(=O)C(=O)N(CC3CCCO3)C2c2cccc(O)c2)cc1 (stereo unspecified)	-4%	-24%	50µM*	-26%	11%	?
COc1ccc2ccc3c(c2c1)N=CC1(O3)N(C)c2ccccc2C1(C)C (stereo unspecified)	?	·	45µM*	-10%	-4%	5.6µM*
COc1ccc(-c2csc(NC(=O)CS(=O)(=O)c3ccccc3)n2)cc1OC	·	-2%	·	·	·	·
Clc1ccc(-c2csc(-c3cccnc3)n2)s1	114%	124%	53%	3%	-13%	40µM*
O=C(/C=C/c1ccccc1)NCc1ccc2c(c1)OCO2	31%	0%	-20%	2%	15%	22%
CCOc1ccc(NC(=O)Nc2cccs2)cc1	-1%	-16%	-30%[57.1 µM]	-36%	56µM*	?
Cc1ccc(NC(=O)NC2CCOc3ccccc32)cc1 (stereo unspecified)	·	-6%	·	·	·	·
Cc1ccc(C2=NN(C(=O)CSc3nnnn3C)C(c3ccco3)C2)cc1 (stereo unspecified)	18%	169%	-17%	-8%	·	0.89µM*
COc1ccc(OC)c(NC(=O)COc2ccc(S(=O)(=O)N3CCCC3)cc2)c1	15%	-8%	-17%	-16%	4%	40µM*
O=S(=O)(Nc1ccc(O)c2ccccc12)c1cccs1	45µM*	32µM*	13µM*	-33%	?	7.1µM*
CN(C)c1ccc(N/C=C/C(=O)c2ccc(F)cc2)cc1	-1%	·	?	?	?	2.5µM*
O=c1c2ccccc2cnn1Cc1coc(-c2ccccc2)n1	·	-29%	·	·	·	·
CN1CCCC2(Cc3ccccc3CN(C(=O)Cc3ccc(O)cc3)C2)C1 (stereo unspecified)	·	2%[6.33 µM]	·	·	·	·
CCC(C)NC(=O)C1c2ccccc2C(=O)N(c2ccc(OC)cc2)C1c1ccc(OC)cc1 (stereo unspecified)	-9%	-6%	20µM*	3%	19%	2%[59 µM]
CCOc1ccc(N(C)Cc2cc(=O)oc3ccc(OCC)cc23)cc1	-37%	13%	?	18µM*	1%	10µM*
O=C1NCc2ccccc2CC12CCCN(Cc1cccc(OC(F)(F)F)c1)C2 (stereo unspecified)	·	6%[6.33 µM]	·	·	·	·
Cn1c(=O)c2cc(NC(=S)NC3CCCCC3)ccc2n1C/C=C/c1ccccc1	·	40µM*	·	·	·	·
Cc1ccc(S(=O)(=O)Nc2nc(C)c(C(=O)N/N=C/c3ccccc3)s2)cc1	7%	-28%	-13%	-31%	12%	-6%[59 µM]
COc1ccc2[nH]c(=O)c(CNc3ccccc3C)cc2c1	-2%	?	-27%	-1%	22µM*	10µM*
COc1cccc(CNC(=O)C2CCN(C(=O)c3ncn4c3COC(c3ccccc3)C4)CC2)c1 (stereo unspecified)	·	33%	·	·	·	·
